Many of the other results were omitted from the sample, so hits are more common in it than they were.
TbREL1 inh: TbREL1 inhibition, primary screen | 0.49% of 89,000 active | inhibition, % at 9.66 µM | AID 1117264 | P86926 | TbREL1 RNA ligation, FRET fluorescence;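 active = inhibition above the mean inhibition across all screened compounds plus 3 SD, cut at about 11% in these data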;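 note: 0% = plate median of test wells and 100% = NSC42067 control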
Target sequence (P86926 whole entry, looked up): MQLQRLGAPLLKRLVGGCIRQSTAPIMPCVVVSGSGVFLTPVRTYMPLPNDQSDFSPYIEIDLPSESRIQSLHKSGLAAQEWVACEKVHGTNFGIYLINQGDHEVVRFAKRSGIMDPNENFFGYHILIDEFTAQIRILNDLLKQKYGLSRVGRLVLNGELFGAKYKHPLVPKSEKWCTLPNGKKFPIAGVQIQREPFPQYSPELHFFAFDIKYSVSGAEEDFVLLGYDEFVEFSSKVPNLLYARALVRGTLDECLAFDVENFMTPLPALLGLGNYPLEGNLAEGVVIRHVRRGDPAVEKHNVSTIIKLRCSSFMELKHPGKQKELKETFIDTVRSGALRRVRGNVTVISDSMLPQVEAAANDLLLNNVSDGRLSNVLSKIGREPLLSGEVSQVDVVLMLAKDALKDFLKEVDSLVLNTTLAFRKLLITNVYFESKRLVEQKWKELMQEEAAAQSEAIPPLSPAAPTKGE
TbREL1 confirm: TbREL1 inhibition, confirmation; shares compounds with TbREL1 inh; 37% of 390 active; AID 1117282; inhibition, % at 9.66 µM; TbREL1 RNA ligation, FRET fluorescence;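 active = mean inhibition across replicates above a set limit taken from the earlier primary screen, cut at about 11% in these data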;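 note: 0% = REL1 with substrate and DMSO and 100% = REL1 plus control inhibitor NSC42067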
* hit, by the source's call.

SMILES | TbREL1 inh | others
O=C(NCC(c1ccccc1)c1ccccc1)[C@H](Cc1ccccc1)NC1(C(=O)NC2CCCCC2)CCC1 | -3.4
CCCCCOc1ccc(C(=O)Nc2ccc(S(=O)(=O)Nc3cc(C)on3)cc2)cc1 | -1.9
c1ccc(CNc2nc(NCCc3ccncc3)c3sccc3n2)cc1 | -0.1
CCN1C(=NCc2ccco2)N[C@@H](c2cccc(C(F)(F)F)c2)C(C(=O)OC)=C1C | 4.5
COC(=O)C[C@@H]1CC[C@H]2[C@@H](COc3ccc(NC(=O)Nc4ccc(C)cc4)cc3C(=O)N2C)O1 | -1.1
Nc1ncc(CCN2CCOCC2)c(-c2ccc(F)cc2)n1 | 14.6* | TbREL1 confirm=1.8
CCn1c(SCC(=O)N/N=C/c2cccc(Oc3ccccc3)c2)nnc1-c1ccccc1 | -0.9
COC(=O)[C@@]12CCCCC=C1N(CCc1ccc(Cl)cc1)C(=O)[C@H]2CC(=O)NCC1CCCCC1 | -4.8
COC(=O)c1ccc(N2C(=O)CC(SCC(=O)Nc3ccc(OC)cc3)C2=O)cc1 (stereo not drawn) | 13.1* | TbREL1 confirm=3.3
O=C(Nc1ccc(F)cc1F)c1cc(-c2ccc(Cl)cc2)nc2ccccc12 | 0.5
CSc1ccccc1NC(=O)CCc1ccccc1 | -3.0
C/C(=N\NC(=O)C1CC1)c1ccc(OC(F)F)cc1 | 16.4* | TbREL1 confirm=4.2
Cc1ccc(N(C(=O)Cc2c[nH]c3ccccc23)C(C(=O)NC2CCCCC2)c2ccco2)cc1 (stereo not drawn) | 11.1* | TbREL1 confirm=-2.0
Cc1cccc(NC(=O)N2CCC(N(C)CCC(C)C)CC2)c1 | -0.3
Cc1nn(-c2ccccc2)c2sc(C(=O)N3CCC4(CC3)OCCO4)cc12 | 0.7
COc1cccc(CNC(=O)CN2CCCc3ccccc32)c1OC | -2.2
Oc1ccc(C[C@@H]2CNCCN2CCc2cccc3ccccc23)cc1 | 2.9
O=S1(=O)c2c(cccc2N2CC[C@@H](O)C2)OCCCN1C1CC1 | 3.1
Cc1ccccc1NC(=S)N(CCN(C)C)C(C)c1ccccn1 (stereo not drawn) | 13.7* | TbREL1 confirm=2.9
COC(=O)C1=C(C)N(C)C(=NCc2ccc(C(F)(F)F)cc2)NC1c1ccccc1C(F)(F)F (stereo not drawn) | 10.0
COC(=O)C1=C(C)N(Cc2ccccc2C(F)(F)F)C(=NCc2ccc(OC)cc2)NC1c1cccc(Cl)c1 (stereo not drawn) | 18.9* | TbREL1 confirm=18.1*
NC(=O)c1ccccc1OCc1nc2ccccc2s1 | -5.8
COC(=O)C1=C(C)N(Cc2cccc(C(F)(F)F)c2)C(=NCc2ccc(C(F)(F)F)cc2)NC1c1ccc(C(F)(F)F)cc1 (stereo not drawn) | 8.5
CCN1C(=NCc2cccc(Cl)c2)N[C@@H](c2cccc(F)c2)C(C(=O)OC)=C1C | 7.2
CCCC1CCC2(CC1)CCC2OC(=S)Nc1ccccc1OC (stereo not drawn) | 0.3
SMILES | TbREL1 inh | others
O=C(N1CCc2ccccc2C1)n1cc(C(O)(c2ccccc2)c2ccccc2)nn1 | -3.9
CC(=O)CSc1nc(N)c(C#N)c(-c2cccs2)c1C#N | 2.7
Cn1cccc1CC(=O)NN=C/C=C\c1ccco1 | 67.4* | TbREL1 confirm=2.3
Cc1cc(NS(=O)(=O)c2ccc(NC(=O)CSc3nnc(-c4ccc(Cl)cc4)n3Cc3ccco3)cc2)nc(C)n1 | -1.9
CCOc1ccc(-n2c(SCC(=O)c3ccc4ccccc4c3)nnc2-c2cccc(Cl)c2)cc1 | 3.9
O=C(NCc1ccco1)C1CCCN(S(=O)(=O)c2ccccc2[N+](=O)[O-])C1 (stereo not drawn) | -0.8
O=C(NCc1cc(C(F)(F)F)ccc1Cl)c1cccc2c1C(=O)c1ccc(N3CCCCC3)cc1S2(=O)=O | 41.3* | TbREL1 confirm=3.5
Brc1ccc(-c2csc(N3CCC(c4nn[nH]n4)CC3)n2)cc1 | -3.6
CSc1ccccc1NC(=O)CN(C)C(C)C(=O)Nc1ccc(C#N)cc1 (stereo not drawn) | 0.8
Cc1ccc(C(=O)CCC(=O)Nc2ncccc2O)cc1 | -1.8
O=C1CCC[C@H]2CC3(CC[C@]24CCCN14)OCCO3 | -4.2
O=c1nc2s/c(=C\c3ccco3)c(=O)n2nc1Cc1ccc(F)cc1 | 0.5
COc1ccc(-n2c(SCC(=O)NN=Cc3c(O)ccc4ccccc34)nnc2-c2ccc(C(C)(C)C)cc2)cc1 | -0.6
C[C@H]1C(=O)CC[C@@]23CCCN2C(=O)CCC[C@@H]13 | 4.9
CC(C)(C)Cc1c(C2CCCCC2)nc2ccc(Cl)cn12 | 4.6
COCCn1c(SCC(=O)Nc2cccc(F)c2)nc2c(c1=O)SCC2 | 1.4
O=C(c1cc2cc(Cl)ccc2o1)N1CCCC1 | 1.9
Cc1cnc(C)c(Nc2nc(C(N)Cc3ccc(Cl)cc3)cs2)n1 (stereo not drawn) | 11.3* | TbREL1 confirm=10.2
CCOc1ccccc1CNCc1ccc(C(=O)O)cc1 | 1.2
CCOC(=O)CC[C@H](NC(=O)[C@@H]1CC=C[C@@H]2CCN(Cc3ccc(Cl)cc3)C(=O)[C@@H]21)C(=O)OCC | 1.9
CCC(C)NC(=O)C1CCN(S(=O)(=O)c2cccnc2)CC1 (stereo not drawn) | 1.7
CC(C)Nc1nc(NCCOc2ccccc2)c2sccc2n1 | 13.5* | TbREL1 confirm=7.1
CC(=O)CCc1ccc(OCCCCN2CCC(Cc3ccccc3)CC2)cc1 | 1.1
O=C1CCC[C@H]2Cc3nc4ccccc4cc3C[C@]23CCCN13 | -2.1
Cc1ccc2nc(C3CCCCC3)c(Cc3ccccc3C(F)(F)F)n2c1 | -2.2
SMILES | TbREL1 inh | others
Cc1cccc(NC(=O)NN(C(=O)c2ccccc2Cl)C(C)(C)C)c1 | -2.1
O=C1COc2ccc(C(=O)COC(=O)/C=C/c3ccc(Br)o3)cc2N1 | 18.5* | TbREL1 confirm=10.1
O=C(O)c1ccccc1-c1ccc(C=c2sc3nc4cc(Br)cnc4n3c2=O)o1 | 44.8* | TbREL1 confirm=47.8*
CC(C)c1ccc(NC(=O)NCc2ccc3c(c2)OCO3)cc1 | 0.9
O=C(NCC1COCCO1)C1CCN(S(=O)(=O)c2ccc(Br)s2)CC1 (stereo not drawn) | 2.9
Brc1ccc(COc2cccc3cccnc23)cc1 | 4.1
Nc1scn[n+]1Cc1cccc2cccnc12 | 1.9
O=C(C[C@@H]1C/C=C\CC[C@H](Cc2ccc(F)cc2)C(=O)OC[C@@H]2CCCN2C1=O)N[C@H](CO)Cc1ccccc1 | 5.2
COc1cccc(CN(C)C(=O)[C@H]2O[C@@H](n3cnc4c(=O)[nH]c(N)nc43)[C@H](O)[C@@H]2O)c1 | 14.1* | TbREL1 confirm=19.3*
CCN(CC)C(=O)O[C@H]1CC[C@@]23CCCN2C(=O)CCC[C@H]3C1 | 7.3
O=S(=O)(Nc1nc(-c2ccco2)c(-c2ccco2)s1)c1ccc(F)cc1F | 30.6* | TbREL1 confirm=-0.5
Cc1cc(C)cc(NC(=O)OC2CC3CC2[C@H]2CCCCN2[C@H]3Cc2ccccc2)c1 (stereo partly drawn) | -0.7
COC(=O)C1=C(C)N(Cc2ccccc2)C(=NCc2cccc(C(F)(F)F)c2)N[C@H]1c1cccc(F)c1 | 9.0
CCCCCCC[C@H](N)[C@H](O)C(=O)N(C)[C@@H](CCS(C)=O)C(=O)N[C@@H](Cc1ccc(O)cc1)C(=O)O (stereo partly drawn) | 4.9
Nc1ccc2nc(-c3cccnc3)[nH]c2c1 | -0.3
c1ccc(-c2c(-c3ccccc3)n(Cc3ccco3)c3ncnc(NCCCn4ccnc4)c23)cc1 | -1.9
Oc1ccc(-c2cn3c(n2)SCC3)cc1O | 17.0* | TbREL1 confirm=40.6*
CCC1CCCCN1S(=O)(=O)c1ccccc1[N+](=O)[O-] (stereo not drawn) | -2.3
C=CCn1c(Cc2cccs2)nnc1SCC(=O)Nc1cccc2ccccc12 | 1.6
CCC[C@H]1[C@@H](NC(=O)c2ccc(C)cc2)CC[C@@]23CCCN2C(=O)CCC[C@@H]13 | 1.2
COc1ccc(C2OCCNC3C2C(=O)N(Cc2ccc(OC)cc2OC)C3Cc2ccccc2)cc1 (stereo not drawn) | 1.2
O=C(Cn1c(-c2cncs2)nc2ccccc21)N1CCOCC1 | 0.4

Compound activity from PubChem.
